Eya2 phos inh: blocks the phosphatase activity of human Eya2 | AID 488837 | recombinant Eya2, OMFP fluorescence dephosphorylation (OMFP is methylfluorescein phosphate) | 330,000 compounds, 0.006% hits | O00167 | Potency, µM (titrated, usually from 76.9 µM), most hits filed as inhibitors
Target sequence (O00167 whole entry, looked up): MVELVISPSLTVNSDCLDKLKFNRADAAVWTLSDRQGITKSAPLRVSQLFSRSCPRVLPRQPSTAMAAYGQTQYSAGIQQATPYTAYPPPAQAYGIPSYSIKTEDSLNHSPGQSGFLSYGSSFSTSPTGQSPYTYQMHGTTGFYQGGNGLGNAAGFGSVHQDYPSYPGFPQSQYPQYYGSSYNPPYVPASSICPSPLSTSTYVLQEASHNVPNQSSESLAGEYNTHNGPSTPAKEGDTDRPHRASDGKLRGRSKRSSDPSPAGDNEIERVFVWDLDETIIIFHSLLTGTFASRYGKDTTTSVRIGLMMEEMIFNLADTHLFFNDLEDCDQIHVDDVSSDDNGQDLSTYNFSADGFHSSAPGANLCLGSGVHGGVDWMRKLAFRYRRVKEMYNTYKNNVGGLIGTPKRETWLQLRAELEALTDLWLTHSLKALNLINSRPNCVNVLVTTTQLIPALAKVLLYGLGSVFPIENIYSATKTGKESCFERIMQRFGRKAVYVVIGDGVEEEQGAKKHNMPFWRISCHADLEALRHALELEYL
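Eya2 (0.2 uM) preincubated 10 min at ambient with compound, then OMFP substrate added at 50 uM; 10 min reaction in 50 mM HEPES pH 7.5, 50 mM NaCl, 5 uM MgCl2, 0.05% BSA, 1 mM DTT. Fluorescence read at Ex 485/Em 525 nm.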
TSHR antagonist: human thyrotropin receptor antagonism; activity change, negative = inhibition, % at 11.5 µM; 330,000 compounds, 0.2% hits; TSHR-expressing cells, TSH-stimulated cAMP HTRF, 2 h; active compounds read low; AID 504810;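 active means activity change below a set negative limit, meaning inhibition stronger than a set level, cut at about -70% in these data; inconclusive means activity change between two set negative limits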
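TSHR-expressing cells were treated with compounds, then stimulated with TSH at EC80 (4nM final) for 2 hours at 37 deg C. Cellular cAMP was measured by HTRF competition between lysate cAMP and cAMP-d2 for a cryptate-labelled anti-cAMP antibody.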
a7 integrin act: activates integrin-mediated alleviation for muscular dystrophy. alpha7betagal myoblasts, beta-gal FDG fluorescence, 48 h. Potency, µM (series often up to 38.3 µM), actives largely listed as activators. 350,000 compounds, 0.064% hits; further: nearly all actives have a fitted effect of over 60% in size
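alpha7betagal+/- myoblasts (passage 13, 250/well) treated 48 h at 37C with compounds at 1:260 dilution of DMSO stock. Lysed, then beta-galactosidase activity read as FDG fluorescence (ex 480/em 540) after 30 min, with pre-read for autofluorescence.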
TCR act: activators of T cell receptors; Potency, µM (doses to about 9.22 µM), usual class: activators; primary human leukocytes, anti-CD3, IL-2 HTRF, 48 h; 330,000 tested, under 10 active
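IL-2 produced over 48 hr by a-CD3 bead-stimulated primary human leukocytes exposed to compounds was detected with a homogeneous time-resolved FRET immunoassay, 665nm acceptor signal after 320nm excitation.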
Hits are given with their value; [ ] = remark or other dose. Most compounds without a hit are left out; they make up all but 0.24% or so of the library. Unless noted, the call rests on the fitted dose curve; in most records, active means well fitted curve in the direction sought with a large enough effect; inconclusive means small, poorly fitted or top-dose-only effect, or another doubt; inactive means no such curve, though single readings can be large; an effect the other way counts as inactive or inconclusive.

For CC1C(=O)N(Cc2cn(CCC3OCCCO3)nn2)CCS(=O)(=O)N1Cc1ccc(-c2ccc(Cl)c(Cl)c2)cc1 (stereo not drawn) the results were a7 integrin act inactive.
CC1CCN(Cc2c(C(=O)N/N=C/c3cc(Br)ccc3O)nnn2-c2nonc2N)CC1 was read as Eya2 phos inh inactive, TSHR antagonist inactive, a7 integrin act inactive and TCR act inactive.
For COCCCn1c(=O)c2sccc2n(Cc2cccc(F)c2)c1=O the results were Eya2 phos inh inactive, TSHR antagonist inactive and a7 integrin act inactive.
`CCCC(=O)OCCNc1cc(Sc2nccn2C)c2nonc2c1[N+](=O)[O-]` gave Eya2 phos inh inactive, TSHR antagonist -93.3, a7 integrin act inactive and TCR act inactive.
CCS(=O)(=O)c1ccc2oc(SCC(=O)NC(C)C3CC4CCC3C4)nc2c1 (stereo not drawn) was read as Eya2 phos inh inactive, TSHR antagonist inactive, a7 integrin act inactive and TCR act inactive.
CCSC1=C(C#N)C(c2cccs2)C(C(=O)OC)=C(C)N1 (stereo not drawn) was read as Eya2 phos inh inactive[15.4 µM], TSHR antagonist inactive, a7 integrin act inactive and TCR act inactive.
Screening CC1C(=O)N(Cc2cn(Cc3ccco3)nn2)CCS(=O)(=O)N1Cc1ccc(-c2ccc(Cl)cc2)cc1 (stereo not drawn) returned a7 integrin act inactive.
O=[N+]([O-])c1c(NCCCO)cc(Sc2nc3ccccc3s2)c2nonc12 was read as Eya2 phos inh inactive, TSHR antagonist -94.2, a7 integrin act inactive and TCR act inactive.
Screening CN[C@H]1C[C@H]2c3cc(N4CCN(C)CC4)ccc3CCN2C(=O)[C@H]1[C@H](C)O returned a7 integrin act inactive.
Cc1cc(/C=C(\C#N)C(=O)NCc2ccccc2)c(C)[nH]1 was read as a7 integrin act inactive.
COCc1c(C(=O)N/N=C(/C)c2ccc(OCc3ccccc3)cc2)nnn1-c1nonc1N was read as Eya2 phos inh inactive, TSHR antagonist inactive, a7 integrin act 10µM and TCR act inactive.
Screening COCCCn1c(=O)c2sccc2n(Cc2cccc(C)c2)c1=O returned Eya2 phos inh inactive, TSHR antagonist -130.8, a7 integrin act inactive and TCR act inactive.
Screening COC(=O)c1ccccc1NC(=O)c1cc[n+]([O-])cc1 returned Eya2 phos inh inactive, TSHR antagonist inactive, a7 integrin act 3.98µM and TCR act inactive.
Cc1ccc(S(=O)(=O)CC(O)COc2ccccc2C#N)cc1 (stereo not drawn) was read as Eya2 phos inh inactive, TSHR antagonist inactive, a7 integrin act inactive and TCR act inactive.
For CCn1cc(C(=O)NC(C)C23CC4CC(CC(C4)C2)C3)cn1 (stereo not drawn) the results were Eya2 phos inh inactive, TSHR antagonist inactive, a7 integrin act inactive and TCR act inactive.
Screening Cc1cc(Cl)ccc1OCC(=O)NNC(=O)C1CCN(c2ncnc3sc(C)c(C)c23)CC1 returned Eya2 phos inh inactive, TSHR antagonist -71.6, a7 integrin act inactive and TCR act inactive.
`Cc1ccc(NC(=O)NCc2nc3ccccc3n2C)cc1` gave Eya2 phos inh inactive, TSHR antagonist inactive, a7 integrin act 4.47µM and TCR act inactive.
Cc1ccccc1C(=O)Nc1scc(-c2ccc(Br)cc2)c1C(=O)O was read as a7 integrin act 2.82µM and TCR act inactive.
For COCc1c(C(=O)N/N=C(/C)c2ccccc2)nnn1-c1nonc1N the results were Eya2 phos inh inactive, TSHR antagonist inactive, a7 integrin act inactive and TCR act inactive.
`CCn1c(=S)sc2c(=O)n(CC(=O)Nc3ccccc3)c(C)nc21` gave Eya2 phos inh inconclusive, TSHR antagonist inactive, a7 integrin act inactive and TCR act inactive.
For CCCSC1=C(C#N)C(c2cccs2)C(C(=O)Nc2ccccc2)=C(C)N1 (stereo not drawn) the results were Eya2 phos inh inactive, TSHR antagonist -78.7, a7 integrin act inactive and TCR act inactive.
Screening O=[N+]([O-])c1ccc(Cl)cc1N/N=C/c1ccncc1 returned Eya2 phos inh inconclusive, TSHR antagonist inactive and a7 integrin act 5.62µM.
Screening CCn1c(=S)sc2c(=O)n(CC(=O)Nc3ccccc3C(F)(F)F)c(C)nc21 returned Eya2 phos inh inactive, TSHR antagonist -127.2, a7 integrin act inconclusive and TCR act inactive.
`CC(NC(=O)Cn1ncc(Cl)c(Cl)c1=O)C12CC3CC(CC(C3)C1)C2` (stereo not drawn) gave Eya2 phos inh inactive, TSHR antagonist -100.0, a7 integrin act inactive and TCR act inactive.
`COC(=O)c1ccccc1NC(=O)c1cc[n+](C)cc1` gave a7 integrin act inactive and TCR act inactive.
Screening O=S(=O)(c1cccs1)N1CN(CC2CCCO2)c2nc3ccccc3nc21 (stereo not drawn) returned Eya2 phos inh inactive, TSHR antagonist inactive, a7 integrin act inactive and TCR act inactive.
Cc1nnc(Sc2cc(NCCCO)c([N+](=O)[O-])c3nonc23)s1 was read as Eya2 phos inh inactive, TSHR antagonist -85.6, a7 integrin act inactive and TCR act inactive.
Screening O=C(O)c1cc(O)c2c(c1)[C@@H]([C@H]1c3cc(C(=O)O)cc(O)c3C(=O)c3c(O[C@@H]4O[C@H](CO)[C@@H](O)[C@H](O)[C@H]4O)cccc31)c1cccc(O[C@@H]3O[C@H](CO)[C@@H](O)[C@H](O)[C@H]3O)c1C2=O returned Eya2 phos inh inconclusive, TSHR antagonist -79.0, a7 integrin act inactive and TCR act inactive.
Screening N#Cc1ccc(OCC(O)CS(=O)(=O)c2ccccc2)cc1 (stereo not drawn) returned Eya2 phos inh inactive, TSHR antagonist inactive, a7 integrin act 10µM and TCR act inactive.
Screening CCN1CCN(C2=C(NS(=O)(=O)c3ccc(C)cc3)C(=O)c3ccccc3C2=O)CC1 returned Eya2 phos inh inactive, TSHR antagonist -79.4, a7 integrin act inactive and TCR act inactive.
`CC1CCN(Cc2c(C(=O)N/N=C/c3cc(Cl)ccc3O)nnn2-c2nonc2N)CC1` gave Eya2 phos inh inactive, TSHR antagonist -99.9, a7 integrin act inactive and TCR act inactive.
`Cc1ccccc1-n1nnnc1SC1CCOC1=O` (stereo not drawn) gave Eya2 phos inh inactive, TSHR antagonist -88.1, a7 integrin act inactive and TCR act inactive.
`Cc1ccc(S(=O)(=O)N2CN(CC3CCCO3)c3nc4ccccc4nc32)c(C)c1` (stereo not drawn) gave Eya2 phos inh inactive, TSHR antagonist inactive, a7 integrin act 11.2µM and TCR act inactive.
Screening C/C(=N/NC(=O)c1nnn(-c2nonc2N)c1CSc1ccc(C)cc1)c1ccncc1 returned a7 integrin act inactive.
`CCCSc1cc(NCCOC(=O)CCC)c([N+](=O)[O-])c2nonc12` gave Eya2 phos inh inactive, TSHR antagonist inactive, a7 integrin act inactive and TCR act inactive.
For O=C(Nc1scc(-c2ccc(Br)cc2)c1C(=O)O)c1ccccc1F the results were a7 integrin act inactive and TCR act inactive.

From PubChem BioAssay
